TEAD-YAP inh: TEAD-YAP interaction inhibition; 1.4% of 640,000 active; HEK-TIYL cells, TEAD-Gal4/YAP UAS-luciferase luminescence; inhibition, % at 9.12 µM; in the data active = inhibition above about 32%;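 note: 0% = median of test compound wells and 100% = reference inhibitor wells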
FBW7 act: activators of human E3 ligase FBW7. Q969H0. AlphaScreen FBW7–phospho-cyclin E peptide binding, activator screen. normalized activity (activation), % at 26.1 µM. 0.13% of 650,000 active; in the data active = normalized activity above about 1.9%;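 note: purified mutant Fbw7 with reduced substrate affinity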
GPR151 activ: activates the human receptor GPR151. Q8TDV0. PathHunter beta-arrestin GPR151 cells, luminescence. activation, % at 11.2 µM. 1% of 650,000 active; in the data active = activation above about 4.9%;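 note: 0% = median of compound wells and 100% = cells with positive control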
MITF primary: inhibitors of human MITF; AlphaScreen MITF homodimerization, bead proximity signal; inhibition, % at 2.6 µM; 0.91% of 650,000 active; AID 1259374; in the data active = inhibition above about 50%;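 note: 0% = vehicle wells with protein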
GPR151 confirm: human GPR151 activation, confirmation screen; shares compounds with GPR151 activ; GPR151 PathHunter beta-arrestin cells, luminescence, 90 min; % of EA-reagent control over plate median; activation, % at 11.2 µM; 6,700 tested, under 10 active;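 active = mean percent activation across replicates above the confirmation screen cutoff of 4.91%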
GPR119 ag: GPR119 activation, counter-screen for GPR151 activators | shares compounds with GPR151 activ | GPR119 PathHunter beta-arrestin cells, luminescence, 90 min; 0 = compound-well median, 100 = enzyme-acceptor control | activation, % at 11.2 µM | 0.3% of 6,700 active | AID 1508611;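 active = mean percent activation in the counterscreen above 29.09%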;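 note: counterscreen on off-target GPR119 to flag nonselective hits from the GPR151 activator screen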
Target sequence (Q8TDV5 whole entry, looked up): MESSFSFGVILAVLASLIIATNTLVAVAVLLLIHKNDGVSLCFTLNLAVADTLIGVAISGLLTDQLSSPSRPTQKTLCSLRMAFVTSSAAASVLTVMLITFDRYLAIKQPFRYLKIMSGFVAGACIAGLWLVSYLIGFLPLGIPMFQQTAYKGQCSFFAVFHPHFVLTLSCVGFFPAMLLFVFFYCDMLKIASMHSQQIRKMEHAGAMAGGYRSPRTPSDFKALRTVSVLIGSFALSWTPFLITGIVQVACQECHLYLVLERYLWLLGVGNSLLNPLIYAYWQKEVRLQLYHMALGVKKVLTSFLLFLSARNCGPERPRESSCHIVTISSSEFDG
Starred values were filed as active, the others as inactive; · = not tested or not shown; ! = not active in a repeat. An excerpt weighted towards active compounds, which were near 3.5% of everything screened.

SMILES	TEAD-YAP inh	FBW7 act	GPR151 activ	MITF primary	GPR151 confirm	GPR119 ag
C=CCOc1ccc(/C=C2\C(=O)NN(c3ccccc3)C2=O)cc1OC	1	0	5.3*	4	0	3
CCOC(=O)C(C)N1C(=O)S/C(=C/c2cc(Cl)cc(OC)c2O)C1=O (stereo not drawn)	-5	0	6.7*	-5	0	-5
COc1ccc(C2C=C(c3ccc(F)cc3)Nc3nnnn32)cc1OCc1ccccc1 (stereo not drawn)	7	0	-2	-1	·	·
O=C(CSc1nncn1C(=O)/C=C/c1ccccc1)c1ccccc1	-13	0	-2	-3	·	·
COCCN1CCCc2ccc(NS(=O)(=O)c3cc(C)ccc3C)cc21	15	0	5.2*	-1	0	3
CC12CCc3ccccc3C1(C)OC(=O)O2 (stereo not drawn)	12	0	-1	5	·	·
Cc1nc2c(-c3ccccc3)c(C)nn2c(C)c1CCC(=O)NCCN1CCOCC1	1	0	7.6*	-4	-1	-7
COc1cccc(CC2(CO)CCN(Cc3cccn3-c3ncccn3)CC2)c1	5	0	12*	-9	0	-2
COc1ccc(Cn2c(=O)[nH]c3c(C(N)=O)nc(-c4ccc(C)c(C)c4)nc32)cc1	-11	1	5.0*	1	1	8
O=C(NCc1ccccc1)c1ccc(N2CC3CC(C2)c2cccc(=O)n2C3)c(NS(=O)(=O)c2ccc(F)cc2)c1 (stereo not drawn)	-13	0	-1	-15	·	·
COc1ccc(CCNC(=O)c2csc(Nc3ccc(-n4ccnc4)cc3)n2)cc1	58*	0	6.0*	3	0	30*
CCOCCOC(=O)C1=C(C)NC2=C(C(=O)CCC2)C1c1ccc(F)c(F)c1 (stereo not drawn)	7	0	12*!	6	1	17
O=C(CCl)N(Cc1ccco1)c1nc(-c2ccccc2)cs1	-30	0	0	9	·	·
Cc1nn(CC(=O)NCC#N)c(C)c1[N+](=O)[O-]	-4	0	5.0*	-3	0	-3
COc1ccc(C(=O)NC(=S)N2CCN(Cc3ccccc3)CC2)cc1OC	-2	0	-1	18	·	·
CC(=O)Nc1ccc(NC(=S)NC(=O)c2ccccc2[N+](=O)[O-])cc1	-20	0	6.4*	-21	0	16
CCc1ccc(OCC(=O)NCCc2ccc(Cl)cc2)cc1	1	0	0	14	·	·
CCOc1ccccc1NC(=O)c1ccccc1NS(=O)(=O)c1ccccc1	2	0	5.9*	-18	2	13
COc1cc(CNC2CCCC2)cc(OC)c1	6	0	-1	27	·	·
COC(=O)c1cccn2cc(-c3ccc(F)cc3)nc12	-10	0	4.9*	1	-1	-6
Cc1ccc(C2C3C(=O)N(C)C(=O)C3ON2c2ccccc2)cc1 (stereo not drawn)	-3	0	9.3*	4	0	-4
CCCCCCCCCCCCC/C=C/[C@@H](O)[C@H](COP(=O)(O)O)NC(=O)CCCCCCC	·	·	5.2*	-7	0	-11
COc1ccc(OC)c(/C=C\c2onc(C)c2[N+](=O)[O-])c1	2	0	8.9*	-17	0	-8
Nc1nnc(-c2ccc(C(=O)O)cc2)s1	-5	0	7.6*	5	1	0
CCC1Sc2ccccc2N(CC(=O)NCc2cccnc2)C1=O (stereo not drawn)	2	0	0	1	·	·
SMILES	TEAD-YAP inh	FBW7 act	GPR151 activ	MITF primary	GPR151 confirm	GPR119 ag
O=C(NCCc1csc2nc(-c3cccc(F)c3)nn12)C1CC1	-13	0	2	1	·	·
COc1ccc(-n2cc(C(=O)NCc3cccnc3)c3ccccc3c2=O)cc1	-4	0	1	17	·	·
c1csc(-c2cc3nc4c(c(NCC5CCCO5)n3n2)CCC4)c1 (stereo not drawn)	2	0	0	-5	·	·
Cc1cccc(CN2CCC(N3CCC(C(=O)NCCC4=CCCCC4)CC3)CC2)n1	16	0	-1	18	·	·
COc1ccc(CN2CCNC(=O)C2CC(=O)N2CCCCCCC2)cc1OC (stereo not drawn)	-15	0	0	-8	·	·
Cc1ccc(CSc2ccc(C(=O)NNC(=O)c3ccncc3)cc2[N+](=O)[O-])cc1	0	0	1	-8	·	·
COc1ccc(OC)c(S(=O)(=O)N2CCN(CC(=O)c3ccco3)CC2)c1	3	0	6.8*	3	0	-7
COc1ccc(CCn2c(=S)[nH]c3ccsc3c2=O)cc1OC	-2	1	5.4*	6	2	12
CCOc1cc(C=O)ccc1OCCOc1ccccc1OC	7	0	11*	-2	1	12
Oc1ccc(O)cc1	-27	0	5.1*!	-4	0	-7
OCC1(Cc2ccccc2)CCN(Cc2cccc3c2OCO3)CC1	-4	0	5.0*	-3	0	-3
OCCNCCCCOc1ccc(OCc2ccccc2)cc1	6	0	6.2*	5	0	-18
CCOC(=O)N1CCN(C(=O)CN2C(=O)CC(C)(C)S(=O)(=O)c3ccccc32)CC1	7	0	5.9*	3	-1	3
CCNS(=O)(=O)c1ccc(CCC(=O)NC2CC2)cc1	-12	0	6.7*	11	0	10
CN1CCN(CCCOc2ccc(C#N)cc2)CC1	13	0	0	2	·	·
Cc1cccc(NC(=O)CN(c2ccc(Br)c(C)c2)S(C)(=O)=O)c1	3	0	10*	11	0	-4
CCCCCOc1ccc(C(=O)Nc2cc(C)on2)cc1	-14	0	-2	6	·	·
Nc1nc(NCCc2ccc(O)cc2)cc(-c2ccc(C(=O)NC3CC3)cc2)n1	3	0	6.8*	2	-1	-10
Cc1ccc(N2C(c3ccc(N(C)C)cc3)C(=O)C2N2C(=O)c3ccccc3C2=O)cc1 (stereo not drawn)	-1	1	8.4*	23	0	4
O=C1CCCN1CCn1cnc2c(NCCO)nc(Nc3ccc(N4CCOCC4)cc3)nc21	-4	0	5.6*	11	0	0
Cn1c(=O)c2c(nc3n(CCc4ccccc4)c(-c4ccccc4)cn23)n(C)c1=O	8	0	1	-17	·	·
CCOC(=O)C1=C(C)N=c2s/c(=C/c3ccccc3F)c(=O)n2C1c1cccs1 (stereo not drawn)	-7	0	0	13	·	·
Cc1cc(C)cc(NC(=O)CSc2cn(CC(=O)N3CCOCC3)c3ccccc23)c1	7	0	0	8	·	·
CCC(C)NC(=O)CSc1ncccc1C(=O)O (stereo not drawn)	9	0	5.1*	7	1	-3
CN1C(=O)/C(=C/c2ccc(C(=O)NCCCN3CCOCC3)cc2)Oc2ccccc21	-32	0	2	-3	·	·
Cc1cccc(Cl)c1OCCCCn1ccnc1	1	0	-1	1	·	·

High-throughput results as filed in PubChem BioAssay.
